Assay results: the supplement of paper PMC7695840
Structures can show the parent of a compound that is named as a salt.

Experiments:
[1] = tested on: Staphylococcus aureus MW2 delta-mecA (mecA-); experiment: normalized GFP fluorescence (growth of mecA- strain) (fraction of control range); higher = more growth of mecA- strain; conditions: compound concentration: 150 uM; cefoxitin: subinhibitory; fluorescent label: GFP
Procedure, shortened: (§1)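 Single-replicate 1536-well plates carried 150 μM compound (1.5% DMSO), onto which 5 µL/well of a 1:1 mix of pre-induced S. aureus MW2 cells was dispensed: gene-carrying cells tagged with DsRed and deletion cells tagged with GFP, in LB with a subinhibitory antibiotic dose set daily. Incubation ran 20 h at 37 °C, 90% humidity, unshaken, followed by DsRed (540/590) and GFP (485/520) reads. Per-plate scaling of each channel used single-strain control medians, and plates with high untreated ratios and rows with DsRed/GFP >10 were excluded.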

[2] = tested on: Staphylococcus aureus MW2 (mecA+); experiment: normalized DsRed fluorescence (growth of mecA+ strain) (fraction of control range); higher = more growth of mecA+ strain; conditions: compound concentration: 150 uM; cefoxitin: subinhibitory; fluorescent label: DsRed
Procedure, shortened: as §1

## CCCCCCCN(CC)CCCC(O)c1ccc(NS(C)(=O)=O)cc1 (stereo not drawn) [Ibutilide fumarate]
[1]
  normalized GFP fluorescence: 0.723
[2]
  normalized DsRed fluorescence: 0.737

## CC[C@H]1OC(=O)[C@H](C)[C@@H](O[C@H]2C[C@@](C)(OC)[C@@H](O)[C@H](C)O2)[C@H](C)[C@@H](O[C@@H]2O[C@H](C)C[C@H](N(C)C)[C@H]2O)[C@](C)(OC)C[C@@H](C)C(=O)[C@H](C)[C@@H](O)[C@]1(C)O [Clarithromycin (Biaxin, Klacid)]
[1]
  normalized GFP fluorescence: 0.181
[2]
  normalized DsRed fluorescence: 0.788

## OC[C@H]1O[C@H]([S-])[C@H](O)[C@@H](O)[C@@H]1O.[Au+]
[1]
  normalized GFP fluorescence: 0.232
[2]
  normalized DsRed fluorescence: 0.538

## COc1ccccc1OCCNCC(O)COc1cccc2[nH]c3ccccc3c12 (stereo not drawn)
[1]
  normalized GFP fluorescence: 0.0386
[2]
  normalized DsRed fluorescence: 1.17

## CCOc1ccc(NC(C)=O)cc1
[1]
  normalized GFP fluorescence: 0.419
[2]
  normalized DsRed fluorescence: 0.668

## O=C(c1cc(Cc2n[nH]c(=O)c3ccccc23)ccc1F)N1CCN(C(=O)C2CC2)CC1 [Olaparib (AZD2281)]
[1]
  normalized GFP fluorescence: 0.204
[2]
  normalized DsRed fluorescence: 0.856

## CO/N=C(\C(=O)N[C@@H]1C(=O)N2C(C(=O)O)=C(C[N+]3(C)CCCC3)CS[C@H]12)c1csc(N)n1
[1]
  normalized GFP fluorescence: 0.0193
[2]
  normalized DsRed fluorescence: 0.073

## Cn1cnc2c1c(=O)[nH]c(=O)n2C
[1]
  normalized GFP fluorescence: 0.351
[2]
  normalized DsRed fluorescence: 0.469

## C[C@@H]1NC(=O)[C@@H](N)CNC(=O)[C@H](C2CCNC(=N)N2)NC(=O)/C(=C/NC(N)=O)NC(=O)[C@H](CNC(=O)CC(N)CCCN)NC1=O.N=C1NCCC([C@@H]2NC(=O)/C(=C/NC(N)=O)NC(=O)[C@H](CNC(=O)CC(N)CCCN)NC(=O)[C@H](CO)NC(=O)[C@@H](N)CNC2=O)N1 (stereo partly drawn)
[1]
  normalized GFP fluorescence: 0.494
[2]
  normalized DsRed fluorescence: 0.758

## CN(C)CCc1c[nH]c2ccc(C[C@H]3COC(=O)N3)cc12
[1]
  normalized GFP fluorescence: 0.31
[2]
  normalized DsRed fluorescence: 0.962

## CC(=O)OCC(=O)[C@@]1(O)CC[C@H]2[C@@H]3CCC4=CC(=O)CC[C@]4(C)[C@H]3C(=O)C[C@@]21C
[1]
  normalized GFP fluorescence: 0.843
[2]
  normalized DsRed fluorescence: 0.634

## CC(=O)Nc1c(I)c(NC(C)=O)c(I)c(C(=O)O)c1I
[1]
  normalized GFP fluorescence: 0.477
[2]
  normalized DsRed fluorescence: 1.13

## CCOc1ccc(Cc2cc([C@@H]3O[C@H](CO)[C@@H](O)[C@H](O)[C@H]3O)ccc2Cl)cc1 [Dapagliflozin]
[1]
  normalized GFP fluorescence: 0.454
[2]
  normalized DsRed fluorescence: 0.557

## CC(C)c1nc(CN(C)C(=O)N[C@H](C(=O)N[C@@H](Cc2ccccc2)C[C@H](O)[C@H](Cc2ccccc2)NC(=O)OCc2cncs2)C(C)C)cs1 [Ritonavir]
[1]
  normalized GFP fluorescence: 0.0352
[2]
  normalized DsRed fluorescence: 1.01

## O=C1c2ccccc2C(=O)C1c1ccccc1 [Phenindione (Rectadione)]
[1]
  normalized GFP fluorescence: 0.0982
[2]
  normalized DsRed fluorescence: 0.634

## C[C@]12CCC(=O)C=C1C=C[C@@H]1[C@@H]2CC[C@@]2(C)[C@H]1CC[C@@]21CCC(=O)O1
[1]
  normalized GFP fluorescence: 0.191
[2]
  normalized DsRed fluorescence: 0.593

## COCCCN1CCC(NC(=O)c2cc(Cl)c(N)c3c2OCC3)CC1 [Prucalopride]
[1]
  normalized GFP fluorescence: 0.256
[2]
  normalized DsRed fluorescence: 0.927

## CCCc1nc(C)c2c(O)nc(-c3cc(S(=O)(=O)N4CCN(CC)CC4)ccc3OCC)nn12
[1]
  normalized GFP fluorescence: 0.68
[2]
  normalized DsRed fluorescence: 0.461

## N#C[C@@H]1CCCN1C(=O)CNC12CC3CC(CC(O)(C3)C1)C2 [Vildagliptin (LAF-237)]
[1]
  normalized GFP fluorescence: 0.68
[2]
  normalized DsRed fluorescence: 0.519
